In PubChem BioAssay (NCATS):
Inconclusive results are not listed. The source made the active and inactive calls. Unless noted, calls come from the whole dose curve; as a rule, active = well fitted curve in the direction sought with a large enough effect; inconclusive = small, poorly fitted or top-dose-only effect, or another doubt; inactive = no such curve, though single readings can be large; an effect the other way counts as inactive or inconclusive.

Key:
[1] = Cell Viability - Jurkat (AID 426;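 active = dose-dependent loss of cell ATP signal giving a full or clear fitted curve, ranked by lower potency value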; note: potency is the fitted concentration of half-maximal effect); conditions: qHTS
Procedure, shortened: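 Seed 5000 Jurkat E6-1 cells/well; add compound; incubate 40 hr at 37 °C; add CellTiter-Glo; wait 20 min at room temperature; read luminescence. Fit concentration-response with Hill equation for AC50.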

[2] = Cell Viability - Hek293 (AID 427;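 active = compounds whose dose-response curve shows a full or clear partial loss of cell viability, called from curve shape rather than a numeric limit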;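 note: potency is the fitted concentration of half-maximal effect; cells exposed to compound for 40 hours at 37 °C before reading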); conditions: qHTS
Procedure, shortened: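 HEK293 cells in complete medium were exposed to compound for 40 hr at 37 °C, then cellular ATP was read by CellTiter-Glo luminescence. Data were normalized to DMSO (basal) and 100 uM tamoxifen (100% inhibition), and AC50 came from Hill fits.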

[3] = Cell Viability - HepG2 (AID 433; calls by dose curve;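 note: potency is the fitted concentration of half-maximal effect; potency for ATP loss meaning cytotoxicity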); conditions: qHTS
Procedure, shortened: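 Cytotoxicity is scored as loss of intracellular ATP in HepG2 cells exposed to compounds for 40 h. Concentration-response curves, normalized to DMSO and 100 uM tamoxifen, give AC50 values.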

[4] = Cell Viability - H-4-II-E (AID 543); conditions: H-4-II-E rat hepatoma viability; series mostly up to 92.2 µM; note: nearly all actives have a fitted effect of over 35% in size; note: potency is the fitted concentration of half-maximal effect
Procedure, shortened: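 Here, cytotoxicity is measured in the rat hepatoma line H-4-II-E as loss of intracellular ATP after 40 hr compound treatment, detected by luciferase luminescence.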

[5] = Cellular Toxicity (caspase-3) Jurkat (AID 655); conditions: Jurkat caspase-3 activation, luminescence; caspase-3 activation: at 92.2 µM (top of the series), DMSO = 0%, tamoxifen = 100%;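 note: cells exposed to compound for 16 h at 37 °C before reading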
Procedure, shortened: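 Caspase 3/7 activation is scored as increased luminescence in Jurkat cells cultured with compound for 16 hours in complete medium. AC50 values come from Hill fits of qHTS concentration-response data normalized to DMSO and 100 uM tamoxifen controls.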

[6] = Cellular Toxicity (caspase-3) SHSY5Y (AID 657); conditions: SH-SY5Y caspase-3 activation; series mostly up to 91.7 µM;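 note: cells exposed to compound for 16 hours at 37 °C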
Procedure, shortened: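 Cells plated and incubated 5 h at 37 °C, dosed over a concentration range, incubated 16 h, then given Caspase-Glo 3/7 reagent for 1 h at room temperature before luminescence reading. Staurosporine (10 uM) defined full stimulation.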

[7] = Cellular Toxicity (caspase-3) BJ (AID 658); conditions: BJ fibroblasts, luminescence; Potency: caspase-3 activation; series mostly up to 91.7 µM
Procedure, shortened: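 Readout: Caspase-Glo 3/7 luminescence increase in BJ cells after 16 hr treatment at 37 °C. Staurosporine and tamoxifen served as positive controls; AC50 values came from Hill modelling of data normalized to DMSO and 10 uM staurosporine.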

[8] = Cellular Toxicity (caspase-3) MRC-5 (AID 659); conditions: MRC-5 cells, luminescence, normalized: DMSO 0%, 10 µM staurosporine 100%; series mostly up to 91.7 µM;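 note: cells exposed to compound for 16 h at 37 °C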
Procedure, shortened: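 Concentration-dependent caspase 3/7 activation is measured in human normal lung fibroblasts (MRC-5) following 16-hour treatment. AC50 values come from standard Hill-equation modeling of luminescence normalized to DMSO and 10 uM staurosporine.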

[9] = Cellular Toxicity (caspase-3) SK-N-SH (AID 661); conditions: SK-N-SH caspase-3 activation, qHTS; caspase-3 activation: at 91.7 µM (top of the series), DMSO as zero, staurosporine as full
Procedure, shortened: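 Caspase 3/7 activation is measured as a luminescence increase from aminoluciferin released by substrate cleavage in SK-N-SH cells after 16 hr compound treatment; values are AC50 from concentration-response curves.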

[10] = Cellular Toxicity (caspase-3) H-4-II-E (AID 663); conditions: H-4-II-E rat hepatoma; Potency: caspase-3 activation; caspase-3 activation: at 92.2 µM (top of the series), scaled: DMSO 0%, 100 µM tamoxifen 100%;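 note: cells exposed to compound for 16 hr before readout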
Procedure, shortened: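 Apoptosis induction is scored as increased luminescence from caspase 3/7 substrate cleavage in rat hepatoma H-4-II-E cells exposed to compound for 16 hr. Activity is scaled between DMSO and 100 uM tamoxifen.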

[11] = Cell Viability - LYMP1-002 - Assay at 16 hr (AID 948); conditions: LYMP1-002 lymphoblastoid cell viability; series mostly up to 92.2 µM; note: potency is the fitted concentration of half-maximal effect;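 for activity change, negative = cytotoxicity: 0% = DMSO alone and full effect = 92 µM tetraoctylammonium bromide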
Procedure, shortened: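 Acute cytotoxicity is scored as a concentration-dependent fall in intracellular ATP in a human lymphoblastoid line (LYMP1-002) after 16 hr compound exposure at 37 C, measured by luciferase luminescence.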

[12] = MultiTox-Fluor Cytotoxicity Assay - LYMP1-002 - Live Cells (AID 955); conditions: LYMP1-002 lymphoblastoid live-cell protease fluorescence viability; series mostly up to 46.1 µM; note: potency is the fitted concentration of half-maximal effect
Procedure, shortened: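 Cytotoxicity in the human lymphoblastoid line LYMP1-002 is measured as loss of live-cell protease activity after 16 h treatment in complete culture medium. AC50 is derived from Hill-equation fits of qHTS concentration-response data.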

[13] = MultiTox-Fluor Cytotoxicity Assay - LYMP1-003 - Live Cells (AID 962); conditions: LYMP1-003 lymphoblastoid cells, MultiTox-Fluor live-cell protease fluorescence; series mostly up to 92.2 µM;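 note: cells exposed to compound for 16 hours at 37 °C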; note: potency is the fitted concentration of half-maximal effect
Procedure, shortened: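 Cells plated at 2500 per well and incubated 5 hr; compounds added and incubated 16 hr at 37 C; MultiTox-Fluor reagent added for 60 min at room temperature; fluorescence of liberated AFC measured at 405/510 nm.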

[14] = Cell Viability - LYMP2-009 (AID 968); conditions: LYMP2-009 lymphoblastoid cell viability; series mostly up to 92.2 µM;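 note: cells exposed to compound for 24 h at 37 °C; nearly all actives have a fitted effect of over 55% in size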; note: potency is the fitted concentration of half-maximal effect
[15] = Cell Viability - LYMP2-021 (AID 974); conditions: LYMP2-021 lymphoblastoid cells viability; series mostly up to 92.2 µM;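 note: compound exposure lasts 24 hours at 37 °C; nearly all actives have a fitted effect of over 55% in size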; note: potency is the fitted concentration of half-maximal effect; for activity change, negative = cytotoxicity: % is set by controls: 0 for no effect and ±100 for the full control effect
Procedure, shortened: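 Concentration-response cytotoxicity in a human lymphoblastoid line: 24 hr treatment at 37 C in complete culture medium, tetraoctylammonium bromide as positive control, luminescent ATP quantitation as viability measure.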

[16] = Cell Viability - LYMP2-007 (AID 979); conditions: LYMP2-007 lymphoblastoid cell viability; series mostly up to 92.2 µM;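 note: cells exposed to compound for 24 h before reading; nearly all actives have a fitted effect of over 60% in size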; note: potency is the fitted concentration of half-maximal effect;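 for activity change, negative = cytotoxicity: 0% = DMSO only and the negative end = 92 µM tetraoctylammonium bromide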
Procedure, shortened: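 Acute toxicity is scored as a concentration-dependent fall in intracellular ATP in human lymphoblastoid cells treated 24 hr at 37 C, measured by luciferase luminescence; Hill-equation modelling yields AC50.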

[17] = Cell Viability - LYMP1-002 - Assay at 24 hr (AID 993); conditions: LYMP1-002 lymphoblastoid cells viability; series mostly up to 92.2 µM; note: potency is the fitted concentration of half-maximal effect; for activity change, negative = cytotoxicity: % is set by controls: 0 for no effect and ±100 for the full control effect
Procedure, shortened: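 qHTS, LYMP1-002 lymphoblastoid, 24 h cpd, 37 C, CellTiter-Glo ATP luminescence; AC50 via Hill eq.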

[18] = qHTS assay for small molecule agonists of the antioxidant response element (ARE) signaling pathway measured by Nrf2-dependant transcriptional activity - cell viability counter screen (AID 720653; active = well fitted curve in the direction sought with a large enough effect in the repeat runs; an effect the other way counts as inactive or inconclusive; note: potency is the fitted concentration of half-maximal effect; for max response: % is set by controls: 0 for no effect and ±100 for the full control effect); conditions: ARE-bla HepG2 viability, CellTiter-Glo ATP luminescence, 16 h; max response: hits give low values
Procedure, shortened: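 Cytotoxicity counter screen: intracellular ATP quantified by CellTiter-Glo luminescence in the same ARE-bla HepG2 plates, after 16 h compound exposure and a 2 h beta-lactamase substrate step.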

[19] = Cell Viability - NIH 3T3 (AID 541); conditions: NIH 3T3 cell viability, qHTS; activity change, negative = cytotoxicity: at 92.2 µM (top of the series); note: nearly all actives have a fitted effect of over 25% in size; note: potency is the fitted concentration of half-maximal effect;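 for activity change, negative = cytotoxicity: plate controls were DMSO alone for no effect and tamoxifen positive control for full effect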
Procedure, shortened: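 AC50 values reflect concentration-dependent loss of intracellular ATP in NIH 3T3 cells after 40 hr treatment in complete culture medium, quantified by luciferase-based luminescence.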

[20] = molecular target: Mitogen-activated protein kinase 10 (Mus musculus) (UniProt Q61831); assay: JNK3 AlphaScreen Assay (AID 530; active = well fitted curve in either direction with a large enough effect, not every such curve was filed as active;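 note: kinase came from lysate of stimulated human HepG2 cells; signal reports phosphorylation of biotinylated GST-cJun 1-79 at Ser73 with 10 µM ATP; % is set by controls: 0 for no effect and ±100 for the full control effect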); conditions: JNK3 lysate, c-Jun phosphorylation; series mostly up to 57.1 µM
Procedure, shortened: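 Room-temperature AlphaScreen kinase assay; pre-activated HepG2 lysate as JNK3 source, biotin-GST-cJun(1-79) substrate, 10 uM ATP, compound 15 min preincubation.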

CN(C)c1ccc(C2(c3ccc(N(C)C)cc3)OC(=O)c3cc(N(C)C)ccc32)cc1
inactive: Potency [1] > 92 µM | Potency [2] > 92 µM | Potency [3] > 92 µM | Potency [4] | Potency [5] | Potency [6] | Potency [7] | outcome [8] | caspase-3 activation [9] -0.0609% | caspase-3 activation [10] 0.305% | Potency [11] | Potency [12] | Potency [13] | Potency [14] | Potency [15] | Potency [16] | Potency [17] | max response [18] 7.4%

O=C1OC2(c3cc(Br)c(O)c(Br)c3Oc3c2cc(Br)c(O)c3Br)c2c(Cl)c(Cl)c(Cl)c(Cl)c21
active: Potency [19] 25.1 µM
inactive: Potency [2] > 92 µM | Potency [5] | Potency [6] | Potency [7] | outcome [8] | caspase-3 activation [9] 0.172% | caspase-3 activation [10] -0.639% | Potency [11] | Potency [12] | Potency [13] | Potency [15] | Potency [16] | Potency [17] | max response [18] -22.4%

O=Cc1ccc(Cl)c(Cl)c1
inactive: Potency [2] > 92 µM | Potency [3] > 92 µM | Potency [20] | Potency [19] | Potency [4] | Potency [5] | Potency [6] | Potency [7] | outcome [8] | caspase-3 activation [9] 1.15% | caspase-3 activation [10] 0.309% | Potency [11] | Potency [12] | Potency [13] | Potency [14] | Potency [15] | Potency [16] | Potency [17] | max response [18] 7.11%

CCC(C)Nc1ccc(NC(C)CC)cc1 (configuration not stated)
inactive: Potency [5] | Potency [6] | Potency [7] | outcome [8] | caspase-3 activation [9] -5.96% | caspase-3 activation [10] -5.35%
active: Potency [1] 3.09 µM | Potency [2] 19.3 µM | Potency [3] 13.5 µM | Potency [19] 5.01 µM | Potency [4] 6.31 µM | Potency [11] 15.8 µM | Potency [12] 10 µM | Potency [13] 12.6 µM | Potency [14] 3.98 µM | Potency [15] 3.98 µM | Potency [16] 5.01 µM | Potency [17] 15.8 µM | Potency [18] 22.4 µM

C/C=C1\C(=O)C[C@H]2[C@@H]3CCC4=CC(=O)CC[C@]4(C)[C@H]3CC[C@]12C
active: activity change, negative = cytotoxicity [19] -149% | Potency [4] 39.8 µM
inactive: Potency [3] > 92 µM | Potency [20] | Potency [5] | Potency [6] | Potency [7] | caspase-3 activation [9] 1.31% | caspase-3 activation [10] 22.9% | Potency [11] | Potency [12] | Potency [13] | Potency [14] | Potency [15] | Potency [16] | Potency [17] | max response [18] -11.4%

Oc1ccc2cc(SSc3ccc4cc(O)ccc4c3)ccc2c1
active: Potency [1] 36.7 µM | Potency [2] 46.2 µM | Potency [4] 50.1 µM | Potency [11] 50.1 µM | Potency [14] 50.1 µM | Potency [16] 39.8 µM | Potency [17] 50.1 µM
inactive: Potency [3] > 92 µM | Potency [5] | Potency [6] | Potency [7] | outcome [8] | caspase-3 activation [9] 10.2% | caspase-3 activation [10] 4.17% | max response [18] -8.42%

O=[N+]([O-])c1cc([N+](=O)[O-])c2ccc(S(=O)(=O)O)cc2c1O
inactive: Potency [1] > 92 µM | Potency [2] > 92 µM | Potency [3] > 92 µM | Potency [19] | Potency [4] | Potency [5] | Potency [6] | Potency [7] | outcome [8] | caspase-3 activation [9] -1.51% | caspase-3 activation [10] 0.036% | Potency [11] | Potency [12] | Potency [13] | Potency [14] | Potency [15] | Potency [16] | Potency [17] | max response [18] 17.2%
